Bioassay records from PubChem.
Sfp PPTase inh: qHTS Assay for Inhibitors of Bacillus subtilis Sfp phosphopantetheinyl transferase (PPTase); 4'-phosphopantetheinyl transferase ffp (Bacillus subtilis), Q9F4F7; hit rate 3.5% among 310,000; AID 1490, 2009; Biochemical Sfp PPTase activity, qHTS; Potency, µM, for the others: largest response in the series, negative = inhibition, hits mostly inhibitors;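 note: the enzyme is Sfp with the accession as filed and its product quenches rhodamine fluorescence; 0% = enzyme reaction without inhibitor and -100% = no enzyme wells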
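Compounds were incubated with enzyme (final 15 nM) for 15 min at room temperature before substrate addition started the reaction. Fluorescence at 525 nm excitation, 598 nm emission was recorded immediately and after 30 minutes.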
JMJD2A Tudor inh: qHTS Assay for Inhibitors of JMJD2A-Tudor Domain | Lysine-specific demethylase 4A (Homo sapiens), O75164 | AlphaScreen JMJD2A-Tudor / H3K4me3 peptide binding | Potency, µM (top dose mostly 114 µM), inactives show top-dose activity change, negative = inhibition, most hits filed as inhibitors | hit rate 4.4% among 390,000; note: % is set by controls: 0 for no effect and ±100 for the full control effect; nearly all actives have a fitted effect of over 50% in size
L3MBTL1 inh: qHTS Assay for the Inhibitors of L3MBTL1; Potency, µM (titrated, usually from 57.1 µM), for inactives: top-dose activity, negative = inhibition, most hits filed as inhibitors; AID 485360, 2010; AlphaScreen L3MBTL1–H3K9me1 peptide binding; hit rate 0.66% among 230,000; note: % is set by controls: 0 for no effect and ±100 for the full control effect; nearly all actives have a fitted effect of over 60% in size
Target sequence (Q9Y468 whole entry, looked up): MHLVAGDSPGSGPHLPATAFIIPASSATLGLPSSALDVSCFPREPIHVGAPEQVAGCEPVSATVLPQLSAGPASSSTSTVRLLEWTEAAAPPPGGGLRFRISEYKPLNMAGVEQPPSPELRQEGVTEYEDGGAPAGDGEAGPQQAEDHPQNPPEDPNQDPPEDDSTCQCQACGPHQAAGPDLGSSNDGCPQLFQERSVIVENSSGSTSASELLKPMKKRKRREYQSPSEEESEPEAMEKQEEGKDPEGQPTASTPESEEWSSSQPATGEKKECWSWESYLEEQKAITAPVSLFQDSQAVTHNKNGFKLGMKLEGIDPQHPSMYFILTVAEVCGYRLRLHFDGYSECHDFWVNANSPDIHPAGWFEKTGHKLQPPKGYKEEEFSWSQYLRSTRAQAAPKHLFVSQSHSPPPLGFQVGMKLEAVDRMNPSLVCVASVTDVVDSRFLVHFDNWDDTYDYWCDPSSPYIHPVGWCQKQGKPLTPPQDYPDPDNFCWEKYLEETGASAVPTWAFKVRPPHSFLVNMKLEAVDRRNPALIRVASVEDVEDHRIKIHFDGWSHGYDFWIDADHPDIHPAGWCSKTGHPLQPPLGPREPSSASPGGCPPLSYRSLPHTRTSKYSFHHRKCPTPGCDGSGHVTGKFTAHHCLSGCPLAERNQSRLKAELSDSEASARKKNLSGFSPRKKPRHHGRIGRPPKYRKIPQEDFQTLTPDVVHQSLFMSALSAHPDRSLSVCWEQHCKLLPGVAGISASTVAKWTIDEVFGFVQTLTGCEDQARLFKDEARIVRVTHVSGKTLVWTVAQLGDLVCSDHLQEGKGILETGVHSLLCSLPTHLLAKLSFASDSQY
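Displacement of a biotinylated histone H3(1-15) peptide monomethylated at Lys9 (75 nM) from L3MBTL1 (50 nM) was measured by AlphaScreen after a 30 min room-temperature compound incubation; cefsulodin titration served as intraplate control.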
BAZ2B block: qHTS Assay for Inhibitors of BAZ2B; AlphaScreen BAZ2B-H3K14Ac peptide displacement; AID 504333, 2011; hit rate 4.4% among 360,000; Potency, µM (series often up to 114 µM), without a hit: top-dose activity change, negative = inhibition, hits mostly inhibitors; note: % is set by controls: 0 for no effect and ±100 for the full control effect; nearly all actives have a fitted effect of over 60% in size
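AlphaScreen luminescence quantifies BAZ2B engagement of H3K14Ac peptide; the protein and biotinylated peptide are both at 50 nM final, buffer PBS pH 7.4 with 0.01% Tween-20, all steps at room temperature.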
G9a inh: qHTS Assay for Inhibitors of Histone Lysine Methyltransferase G9a | hit rate 8.8% among 350,000 | Potency, µM (series often up to 102 µM), for the others: top-dose activity, negative = inhibition, hits mostly inhibitors | G9a H3K9 monomethylation, AlphaScreen, 2 h | Histone-lysine N-methyltransferase EHMT2 (Homo sapiens), Q96KQ7; note: % is set by controls: 0 for no effect and ±100 for the full control effect; nearly all actives have a fitted effect of over 75% in size
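G9a (20 nM) was preincubated 15 min with compound, then reacted 2 h at room temperature with 500 nM biotin-H3K9 peptide and 20 µM SAM. Monomethyl-H3K9 detected by AlphaScreen using anti-H3K9me1 antibody.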
HP1b chromo inh: HTS for Inhibitors of HP1-beta Chromodomain Interactions with Methylated Histone Tails. Chromobox protein homolog 1 (Homo sapiens), P83916. AlphaScreen HP1-beta / biotin-H3K9me3 peptide binding. Potency, µM (highest dose often 114 µM), without a hit: at the highest dose activity change, negative = inhibition, hits mostly inhibitors. hit rate 0.56% among 390,000; note: nearly all actives have a fitted effect of over 70% in size
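Compound inhibition of the preformed complex between 50 nM HP1-beta and 50 nM biotinylated H3K9me3 peptide was read by AlphaScreen. Buffer was PBS pH 7.4 with 0.01% Tween-20. Incubations ran 30 min at room temperature, with 10 ug/mL donor/acceptor beads.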
The depositor's hits bear a star; [ ] = dose if it differs, or a comment. Only some compounds are listed: those with a hit (about 12% of all), similar ones and a draw of the others. Calls come from the whole dose curve; as a rule, active = well fitted curve in the direction sought with a large enough effect; inconclusive = small, poorly fitted or top-dose-only effect, or another doubt; inactive = no such curve, though single readings can be large; an effect the other way counts as inactive or inconclusive. Potency is the fitted concentration of half-maximal effect.

Screening O=C(Sc1nnc(-c2ccccc2)o1)N1c2ccccc2Sc2ccccc21 returned Sfp PPTase inh -10.3%, JMJD2A Tudor inh 50.1µM*, L3MBTL1 inh -14.1%, BAZ2B block inconclusive, G9a inh 8.91µM* and HP1b chromo inh -20.2%.
For Cc1ccc(C(=O)N/C(=C\c2ccco2)C(=O)NCCc2c[nH]c3ccccc23)cc1 the results were Sfp PPTase inh inconclusive, JMJD2A Tudor inh -30.4%, L3MBTL1 inh -5.2%, BAZ2B block -32.7%, G9a inh -47.2%[59 µM] and HP1b chromo inh -14.8%.
COc1cc(O)c(C(=O)/C=C/c2ccc(OC)c(O)c2)c(OC)c1 was read as Sfp PPTase inh -37.8% and G9a inh -48.9%[2.33 µM].
Screening COc1ccccc1NC(=O)CCn1c(=O)c2cccn2c2ccccc21 returned Sfp PPTase inh 15.5%, JMJD2A Tudor inh -20.4%, BAZ2B block -23.1%, G9a inh 40.7% and HP1b chromo inh 17.9%[57 µM].
Screening Cc1ccc(C(=O)NCc2ccco2)cc1S(=O)(=O)N1CCCC1 returned Sfp PPTase inh -22.3%, JMJD2A Tudor inh -25.0%, BAZ2B block -23.5% and HP1b chromo inh -8.0%.
Screening Nc1nc(C(=O)N2CCOCC2)nn1C(=O)c1ccc(Cl)cc1 returned Sfp PPTase inh 4.6%, JMJD2A Tudor inh 2.8%, L3MBTL1 inh 16.9%, BAZ2B block -18.1%, G9a inh 35.5µM* and HP1b chromo inh 70.3%.
Screening CC(Oc1cc2oc(=O)c3c(c2cc1Cl)CCC3)C(=O)N1C[C@H]2C[C@@H](C1)c1cccc(=O)n1C2 (stereo not given in full) returned Sfp PPTase inh 11.4%, JMJD2A Tudor inh -18.4%, BAZ2B block -6.3%, G9a inh -4.9%[12.7 µM] and HP1b chromo inh 26.0%.
For Fc1ccc(NCc2nnc3n2CCCCC3)cc1Cl the results were JMJD2A Tudor inh -14.6%, BAZ2B block 6.6%, G9a inh 8.7%[59 µM] and HP1b chromo inh 16.0%[57 µM].
`CCCCCCC(=O)N/N=C(\C)Cc1ccccc1` gave Sfp PPTase inh 22.1%, JMJD2A Tudor inh -10.3%, L3MBTL1 inh 5.1%, BAZ2B block 3.5%, G9a inh 9.5%[59 µM] and HP1b chromo inh 41.9%.
For CC1=C(CC(=O)O)c2cc(F)ccc2/C1=C\c1ccc(S(C)(=O)=O)cc1 the results were G9a inh 38.8%[12.7 µM].
`COc1cccc(CNC(=O)CCCCCn2c(=S)[nH]c3ccc(N4CCOCC4)cc3c2=O)c1` gave Sfp PPTase inh 79.4µM*, L3MBTL1 inh -1.6%, BAZ2B block -1.6% and G9a inh inconclusive.
Screening COc1ccc(C(C(=O)NC2CCCC2)N(C(=O)CNC(=O)c2ccco2)c2cccnc2)cc1 (stereo not given) returned Sfp PPTase inh 15.1%, JMJD2A Tudor inh 4.6%, BAZ2B block 1.3%, G9a inh 16.4%[59 µM] and HP1b chromo inh 39.9%.
COc1ccc(N2CCN(C(=O)COC(=O)Cc3cccc(OC)c3)CC2)cc1 was read as JMJD2A Tudor inh -34.9%, L3MBTL1 inh inconclusive, BAZ2B block -26.6%, G9a inh 39.8µM* and HP1b chromo inh -16.0%.
Screening Cc1ccccc1CCNC(=O)c1ccc2c(c1)c(C)c(C)n2Cc1ccccc1 returned JMJD2A Tudor inh -29.2%, BAZ2B block -28.1%, G9a inh -32.1%[59 µM] and HP1b chromo inh 35.9%.
Screening Cc1cc(C(=O)N2CCCC(N3CCN(c4cccc(C(F)(F)F)c4)CC3)C2)c(C)o1 (stereo not given) returned Sfp PPTase inh 17.0%, JMJD2A Tudor inh -19.2%, BAZ2B block -38.2%, G9a inh 79.4µM* and HP1b chromo inh 12.8%.
For Cc1cc(C)n(Cc2ccc(C(=O)O)o2)n1 the results were Sfp PPTase inh 5.9%, JMJD2A Tudor inh -6.5%, L3MBTL1 inh 5.8%, BAZ2B block -5.8%, G9a inh -8.7%[2.33 µM] and HP1b chromo inh 13.6%.
Screening CC1CC(C)CN(C(=O)C(C)N(C)CC(=O)Nc2ccc(Cl)cc2)C1 (stereo not given) returned Sfp PPTase inh inconclusive, JMJD2A Tudor inh 7.94µM*, BAZ2B block 44.7µM*, G9a inh 50.1µM* and HP1b chromo inh inconclusive.
`COCCNC(=S)N1CCc2cc(OC)c(OC)cc2C1c1cccs1` (stereo not given) gave Sfp PPTase inh -10.0%, JMJD2A Tudor inh -5.5%, BAZ2B block -18.7%, G9a inh 30.0% and HP1b chromo inh 38.5%.
CC(C)c1ccc(NC(=O)C2C3C=CC4(CN(Cc5cccnc5)C(=O)C24)O3)cc1 (stereo not given) was read as Sfp PPTase inh 8.5%, JMJD2A Tudor inh -15.9%, L3MBTL1 inh 15.2%, BAZ2B block -2.5%, G9a inh 3.5% and HP1b chromo inh 21.2%.
`Cc1ncc(C[n+]2csc(CCOP(=O)(O)OP(=O)(O)O)c2C)c(N)n1` gave Sfp PPTase inh 23.5% and G9a inh 22.7%[59 µM].
`CC(C)Cn1c(-c2nn(C)cc2Cl)n[nH]c1=S` gave Sfp PPTase inh -9.8%, JMJD2A Tudor inh 8.91µM*, L3MBTL1 inh 4.8%, BAZ2B block -8.5%, G9a inh 10µM* and HP1b chromo inh 30.6%.
Screening CC1(C)Cc2[nH]c(=O)c(C#N)cc2CS1 returned Sfp PPTase inh 8.9%, JMJD2A Tudor inh 1.8%, L3MBTL1 inh -2.6%, BAZ2B block 8.4%, G9a inh 31.6µM* and HP1b chromo inh 25.1%.
For CC1=C(C(=O)OCc2ccccc2)C(c2ccccc2)NC(=O)N1CCCCCC(=O)O (stereo not given) the results were Sfp PPTase inh -13.6%, JMJD2A Tudor inh -26.4%, L3MBTL1 inh -1.1%, BAZ2B block -9.6%, G9a inh 79.4µM* and HP1b chromo inh 44.1%.
Screening COc1ccc(S(=O)(=O)N2CCCCC2)cc1NC(=O)Cc1sc(C)nc1-c1ccc(F)cc1 returned JMJD2A Tudor inh -20.5%, L3MBTL1 inh -2.2%, BAZ2B block 3.4%, G9a inh -27.2% and HP1b chromo inh -4.9%.
